Laboratory results reported in PubChem BioAssay AID894 (National Center for Advancing Translational Sciences (NCATS), 2007).
“And” between values parts separate entries of the source, which are not always exact repeats. Equal entries are not always repeated. The campaign covered roughly 150,000 compounds. About 6,500 (4.3%) were called active. About 12% were inconclusive and are not listed. The entries come from a sample that favours actives as a whole. More than one record can exist for a structure, and the calls need not agree. Unmarked numbers belong to inactive results. Calls come from the whole dose curve; as a rule, active = well fitted inhibition curve with a large enough effect (not every such curve was filed as active); inconclusive = small, poorly fitted or top-dose-only effect, or another doubt; inactive = no such curve, though single readings can be large or run the other way.
% is set by controls: 0 for no effect and ±100 for the full control effect; potency is the fitted concentration of half-maximal effect.

Each compound was assayed against 15-hydroxyprostaglandin dehydrogenase [NAD(+)] (Homo sapiens) (UniProt P15428) (assay: qHTS Assay for Inhibitors of HPGD (15-Hydroxyprostaglandin Dehydrogenase)). Conditions: purified HPGD, NADH fluorescence kinetic, PGE2 substrate; activity change, negative = inhibition: active compounds read low.
Chain of 15-hydroxyprostaglandin dehydrogenase [NAD(+)] (Homo sapiens) (P15428 whole entry, looked up): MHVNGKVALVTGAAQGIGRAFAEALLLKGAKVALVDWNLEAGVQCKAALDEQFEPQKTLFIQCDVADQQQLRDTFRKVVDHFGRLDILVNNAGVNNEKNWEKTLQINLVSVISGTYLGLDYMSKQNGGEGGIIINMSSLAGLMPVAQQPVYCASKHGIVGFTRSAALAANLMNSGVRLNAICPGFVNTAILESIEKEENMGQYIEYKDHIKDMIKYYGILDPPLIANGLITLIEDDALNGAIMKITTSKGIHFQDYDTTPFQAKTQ
Summary of the method: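 20 nM HPGD preincubated 15 min at room temperature with compound in 50 mM Tris-HCl pH 8, 0.01% Tween 20. Started with 1 mM NAD+ and 30 uM prostaglandin E2; NADH fluorescence (360/450 nm) read 5 times over 30-s intervals, last minus first.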
`Cn1c(=NC(=O)CSCC(=O)N2CCOCC2)sc2ccccc21` showed an activity change, negative = inhibition of -16.8%. In the case of `c1ccc2sc(SCCSc3nc4ccccc4s3)nc2c1`, the activity change, negative = inhibition is reported as 0.386%. `O=C(CN1CCN(S(=O)(=O)c2ccc(Br)cc2)CC1)Nc1ccccc1C(=O)c1ccccc1` was tested, and the activity change, negative = inhibition was -12.5%. For `CCOC(=O)CNC(=O)/C=C/c1c(Cl)cccc1Cl`, the activity change, negative = inhibition was -4.86%. `COc1ccc(N(C(=O)c2cccnc2)S(=O)(=O)c2ccc3c(c2)n(C)c(=O)n3C)cc1` showed an activity change, negative = inhibition of -4.39%. `Cc1cc(C)cc(C(=O)N2CCN=C2SCc2ccc([N+](=O)[O-])cc2)c1` showed an activity change, negative = inhibition of -11.7%. `O=C(CCOc1ccccc1)NCc1ccccc1` showed an activity change, negative = inhibition of -13.4%. Work on `CC(CCO)Nc1nc2c([nH]1)c(=O)n(C)c(=O)n2C` (stereo unspecified) yielded an activity change, negative = inhibition of -11.6%. `Cc1ccc(C(=O)C(=S)N2CCOCC2)cc1` was tested, and the activity change, negative = inhibition was -3.51%. With `Cc1c(NC(=S)Nc2ccccc2)c(=O)n(-c2ccccc2)n1C` the activity change, negative = inhibition was -3.36%. With `Cc1ccc(Oc2ccc(N)cc2)cc1` the activity change, negative = inhibition was -24%. With `O=C(Nc1cc(=O)[nH]c2ncnn12)c1ccccc1Cl` the Potency was 22.4 µM (active). `CCOC(=O)N1CCN(C(=O)CSc2ccc(Cl)cc2)CC1` was tested, and the activity change, negative = inhibition was -15.4%. `CCC(C(=O)OCC(=O)Nc1ccc(C(=O)Nc2ccc(OC)cc2)cc1)c1ccccc1` (stereo unspecified) was tested, and the activity change, negative = inhibition was -12.4%. In the case of `Cc1cc(-c2n[nH]c(=S)n2/N=C/C(Br)=C/c2ccccc2)n[nH]1`, the Potency is reported as 3.98 µM (active). `CN(C)S(=O)(=O)c1cc(NC(=O)CN2C(=O)NC3(CCCc4ccccc43)C2=O)ccc1Cl` (stereo unspecified) gave an activity change, negative = inhibition of -12.7%. `O=C(CN1C(=O)/C(=C\c2ccccc2F)SC1=S)Nc1nc2ccccc2s1` showed an activity change, negative = inhibition of -21.2%. `CCCCCC(O)c1cccc(OCc2ccc3ccccc3n2)c1` (stereo unspecified) was tested, and the Potency was 14.1 µM (active) and the activity change, negative = inhibition was -26.2% and -5.68%. With `C=CCNC(=O)CSc1nc2sc(C)c(C)c2c(=O)[nH]1` the Potency was 14.1 µM (active). With `CCOC(=O)Cc1csc(NC(=O)CSc2ccc(Br)cc2)n1` the activity change, negative = inhibition was -1.05%. `COc1ccc2c(Cl)c(C(=O)NCc3ccco3)sc2c1` was tested, and the Potency was 14.1 µM (active). For `O=C(Cc1ccc(-n2c(=O)c3sccc3n(Cc3ccc(F)cc3)c2=O)cc1)NCc1ccco1`, the activity change, negative = inhibition was -7.92%. For `Cc1cccc(NC(=O)CSc2nc3[nH]ncc3c(=O)[nH]2)c1`, the activity change, negative = inhibition was -11%. In the case of `COc1ccc(-c2nc3c(c4c2C[C@H](c2ccccc2)OC4)CN(C(=O)c2cccnc2)CC3)c(C)c1`, the activity change, negative = inhibition is reported as -9.44%. In the case of `Cc1cccc(C(=O)N2CCCN(C(=O)c3cccc(C)c3)CC2)c1`, the activity change, negative = inhibition is reported as 4.89%.
